# The campaign covered roughly 310,000 compounds. About 14,000 (4.5%) showed an effect of 50% or more. Effects have a minus sign here. The entries come from a sample that favours strong results as a whole.
# Molecular target: human ether-à-go-go-related gene (hERG) potassium channel (human, UniProt Q12809)
# Assay: primary screen, population patch clamp on CHO cells stably expressing hERG; higher = less effect of the substance
# 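Further: peak tail current of the secondary pulse compared with the same well before compound.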
# Sequence of human ether-à-go-go-related gene (hERG) potassium channel (Q12809 whole entry, looked up): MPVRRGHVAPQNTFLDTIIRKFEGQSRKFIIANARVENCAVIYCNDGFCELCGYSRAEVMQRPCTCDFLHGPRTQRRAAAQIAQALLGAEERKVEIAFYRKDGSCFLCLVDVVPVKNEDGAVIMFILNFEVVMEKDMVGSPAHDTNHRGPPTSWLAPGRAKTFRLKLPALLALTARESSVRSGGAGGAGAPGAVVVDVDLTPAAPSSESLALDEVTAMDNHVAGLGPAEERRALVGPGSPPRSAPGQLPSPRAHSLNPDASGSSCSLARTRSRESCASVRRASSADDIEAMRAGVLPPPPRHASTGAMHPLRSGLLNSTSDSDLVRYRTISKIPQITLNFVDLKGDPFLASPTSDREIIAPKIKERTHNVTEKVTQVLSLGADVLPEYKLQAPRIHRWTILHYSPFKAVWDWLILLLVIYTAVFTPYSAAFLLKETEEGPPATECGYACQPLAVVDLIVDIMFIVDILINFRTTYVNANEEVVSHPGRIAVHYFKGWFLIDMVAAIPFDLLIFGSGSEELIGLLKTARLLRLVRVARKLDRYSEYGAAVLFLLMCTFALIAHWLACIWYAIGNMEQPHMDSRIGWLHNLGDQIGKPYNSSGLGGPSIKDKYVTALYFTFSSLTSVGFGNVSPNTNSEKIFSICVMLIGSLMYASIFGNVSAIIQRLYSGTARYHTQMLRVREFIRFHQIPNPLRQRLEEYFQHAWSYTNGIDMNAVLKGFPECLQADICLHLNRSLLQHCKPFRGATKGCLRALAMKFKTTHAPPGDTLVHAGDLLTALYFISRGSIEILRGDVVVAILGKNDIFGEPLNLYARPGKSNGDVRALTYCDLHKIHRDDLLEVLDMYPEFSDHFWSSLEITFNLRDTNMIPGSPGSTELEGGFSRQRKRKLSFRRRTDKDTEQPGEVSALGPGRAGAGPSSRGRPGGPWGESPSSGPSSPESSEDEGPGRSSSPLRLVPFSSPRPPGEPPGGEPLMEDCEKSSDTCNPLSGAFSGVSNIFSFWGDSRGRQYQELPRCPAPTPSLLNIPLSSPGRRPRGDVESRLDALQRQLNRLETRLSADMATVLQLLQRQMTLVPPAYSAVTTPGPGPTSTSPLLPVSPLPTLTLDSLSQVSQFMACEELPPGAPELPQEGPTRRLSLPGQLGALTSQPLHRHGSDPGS
row,Structure (SMILES),"hERG current change (%, negative = inhibition) at 10uM [%]"
1,OCCN1CCN(c2ncnc3c2sc2nc(N4CCOCC4)c4c(c23)CCC4)CC1,-22.1
2,COc1ccc(N2C(=O)CCC2=O)c(OC)c1,20.7
3,CSc1nsc(SC)c1NC(=O)OCCc1ccccn1,-6.18
4,COc1ccc(NC(=O)C2CCCN(c3cc(C)nc4ncnn34)C2)cc1 (centres unmarked),-12.5
5,CN(C)S(=O)(=O)n1cnc([C@H]2c3c(ncn3Cc3ccccc3)C[C@H]3COC(=O)[C@@H]32)c1,-4.15
6,N=c1c(C(=O)NCc2ccc(F)cc2)cc2c(=O)n3ccccc3nc2n1CCCN1CCOCC1,-83
7,COc1cccc2sc(=NC(=O)CCS(=O)(=O)c3ccc(C)cc3)n(C)c12,8.32
8,Cc1occc1C(=O)NC1CCCN(Cc2ccc(Cl)cc2)C1 (centres unmarked),-38.4
9,O=C(COc1ccccc1)N1CCN=C1c1ccccc1,-77.5
10,CC(C)C[C@H](NC(=O)c1nc[nH]c1C(=O)NC1CCN(C(=O)OC(C)(C)C)CC1)C(=O)OCc1ccccc1,3.48
11,CCOc1ccccc1NC(=O)C1C2CCC3C(CCC21)C3(Cl)Cl (centres unmarked),-13.4
12,COC(=O)c1cc(S(=O)(=O)NCC2CCN(CCc3ccc(OC)cc3)CC2)c[nH]1,-67
13,Cc1cc(Nc2nnnn2-c2ccccc2)n(-c2ccccc2)n1,-21.8
14,COc1ccc(-n2c(SCC(=O)N3CCN(c4ccccc4)CC3)nc3c(c2=O)SCC3)cc1,-70
15,CN(C(=O)COC(=O)CCC(=O)c1ccccc1)c1c(N)n(Cc2ccccc2)c(=O)[nH]c1=O,14.1
16,O=C(NC1CC1)c1ccc(CS(=O)(=O)c2c(Cl)cccc2Cl)o1,-5.87
17,O=[N+]([O-])c1ccc(N2CCN(CCO)CC2)cc1Sc1nc2ccccc2[nH]1,-12.4
18,O=C(CN1CCC(C(=O)c2ccc(F)cc2)CC1)Nc1ccc(F)cc1,-64.7
19,COc1ccc(S(=O)(=O)Nc2ccc(C(F)(F)F)cc2)cc1OC,-12.4
20,CC(C)(C)[C@H]1C=C(C(=O)N2CCN(Cc3ccc4c(c3)OCO4)CC2)O[C@@H](OCCCCO)C1,-23.4
21,O=[N+]([O-])c1ccc(N2CCNCC2)c(Cl)c1,-6.48
22,Br.Cc1cccc(N2C(=O)SC(SC(=Nc3ccccc3)Nc3ccccc3)C2=O)c1 (centres unmarked),15.3
23,Cc1ccc(S(=O)(=O)N2CCN(CC(=O)N/N=C/c3ccc(C)o3)CC2)cc1,-38.9

row,Structure (SMILES),"hERG current change (%, negative = inhibition) at 10uM [%]"
1,COc1ccc(OC)c(CCNC(=O)c2ccc(CS(=O)Cc3ccc(Cl)cc3)o2)c1 (centres unmarked),-31
2,O=C(N/N=C/c1c(O)n(C2CC2)c(=S)[nH]c1=O)c1ccccc1O,2.57
3,Cc1nc2cc(C(=O)O)ccc2n1C1CCCCC1,7.52
4,COc1ccc(CN(CCC(c2ccco2)C(C)C)C(C)=O)cc1OC (centres unmarked),0.825
5,COc1ccc(Cn2c(N)c(C#N)c3nc4ccccc4nc32)cc1,11.2
6,S=C(Nc1ccccc1)N1CCN(Cc2ccccc2)CC1,-4.13
7,CCc1ccccc1NC(=O)CN1CCN(C(=O)COc2ccccc2C#N)CC1,-34.6
8,Cc1ccc(-c2csc3nnc(SCC(=O)N4CCN(Cc5ccccc5)CC4)n23)cc1,-55.3
9,COC(=O)c1cc(S(=O)(=O)NCC2CCN(CCc3cccs3)CC2)cn1C,-49.6
10,CNC(=S)NCC(O)c1ccc([N+](=O)[O-])cc1 (centres unmarked),5.5
11,Cc1ccc(CCN2C(Nc3ccccc3)=NC[C@@H]2C)cc1,-35.9
12,COc1ccc(NC2CCCN(C(=O)c3oc(C)cc3C)C2)cc1OC (centres unmarked),16.2
13,COc1ccc(N2CCN(C(=O)CCC(=O)NNc3nc4ccccc4c4nc(C)nn34)CC2)cc1,-29.1
14,Cc1ccc(-c2nn(-c3ccccc3)cc2C(=O)N2CCN(C3CCS(=O)(=O)C3)CC2)cc1 (centres unmarked),-68.8
15,O=C1NC(=S)N/C1=C/c1cccn1-c1ccc([N+](=O)[O-])cc1,12.8
16,CCOC(=O)c1sc(=NC(=O)CCSc2ccccc2)n(C)c1C,-11.8
17,CC(C)(c1ccccc1)c1ccc(OCC(O)CN2CCCC2)cc1.Cl (centres unmarked),-60.3
18,COc1ccc(C(C)=O)cc1CN1C(=O)NC2(CCCCCC2)C1=O,-3.9
19,CC(c1c(O)c2ccccc2[nH]c1=O)C1(C)CCC(O)C(C)(C)O1 (centres unmarked),-2.48
20,O=C(CSc1nnc(COc2ccccc2)n1Cc1ccco1)c1ccc(F)cc1,-21.1
21,COc1cc(C(=O)NC2CCN(Cc3nnnn3Cc3cccs3)CC2)cc(OC)c1OC,-5.59
22,CC(C)(C)c1ccc(/C=C/C(=O)NCCCn2ccnc2)cc1,-46.5
23,O=C(O)c1cccc(NC2=Nc3cccc4cccc2c34)c1,14.3

row,Structure (SMILES),"hERG current change (%, negative = inhibition) at 10uM [%]"
1,CC(C)CNC(=S)NC1CC2CCCC(C1)N2Cc1cccs1 (centres unmarked),-34.8
2,CCN(CC(=O)NCc1ccc(F)cc1)C(=O)C1CCN(C(=O)Nc2ccccc2)CC1,-7.79
3,CN(C)CCSc1nc(N)c2c3c(sc2n1)CN(C)CC3,9.66
4,CC(C)Cn1c(N)c(C=O)c(=O)n(C)c1=O,26.4
5,COc1cccc(NC(=O)Cc2nnc(SCC(=O)NC(C)c3ccccc3)n2C)c1 (centres unmarked),15.1
6,COc1ccc(CCn2c(O)c(C=Nc3ccc(NC(C)=O)cc3)c(=O)[nH]c2=O)cc1OC,27.6
7,Oc1ccccc1N1CCN(c2ncnc3scc(-c4ccccc4)c23)CC1,4.04
8,Cc1nnc(NC(=O)CSc2ccc(-c3ccco3)nn2)s1,9.75
9,COc1ccc(NC(=O)CN2CCN(c3c(C)cc(C)cc3C)CC2)cc1,3.97
10,Cc1c(C(=O)NC2CCCc3ccccc32)oc2ccc(S(=O)(=O)N3CCOCC3)cc12 (centres unmarked),-2.45
11,O=S(=O)(O)c1cnccc1Nc1cccc(C(F)(F)F)c1,5.95
12,O=C(c1cc(COc2ccc(F)cc2F)on1)N1CCSCC1,-11.7
13,CN(C)P1(N(C)C)=Nc2c(c(N)nn2C)C(c2ccccc2)=N1,-6.87
14,O=C(Nc1ccc(S(=O)(=O)N2CCCC2)cc1)c1ccccc1,-7.24
15,O=C(CSc1ccc(-c2cccnc2)nn1)N1CCCCCC1,23.2
16,COc1ccc(-n2c(-c3ccccc3[N+](=O)[O-])nc3ccccc3c2=O)cc1,-68.7
17,O=C(CN1CCOCC1)Nc1cc(Cl)ccc1Cl,-32.5
18,Cc1ccc(C)c(N2CCN(c3ccncc3N)CC2)c1,-47.8
19,O=C(NCCCN1CCCC1)c1ccc(CS(=O)(=O)c2c(Cl)cccc2Cl)o1,-10.5
20,O=C(c1ccccn1)C1CCCN(Cc2nc(Cc3cccc(F)c3)no2)C1 (centres unmarked),-5.63
21,COc1cccc(C(=O)N2CCCC(CCC(=O)NCc3ccc(F)c(F)c3)C2)c1 (centres unmarked),-17.5
22,O=C(NCCCO)C(=O)NCC1OCCCN1S(=O)(=O)c1cccs1 (centres unmarked),-10.6
23,CC(C)C(NC(=O)CN(c1cccc(F)c1)S(C)(=O)=O)C(C)C,1.21

row,Structure (SMILES),"hERG current change (%, negative = inhibition) at 10uM [%]"
1,N#CC(C#N)=C1C=CC=CN1/C(=C\c1ccccc1Cl)C(=O)c1ccccc1,8.73
2,COc1ccc(C(=O)c2cc([N+](=O)[O-])ccc2N2CCN(C)CC2)cc1,-58.2
3,CCOc1ccc(NC(=O)Cn2c(=O)n(CCCC(=O)NC3CCN(Cc4ccccc4)CC3)c(=O)c3ccccc32)cc1,-38
4,CC(C)CSc1nsc(N)n1,23.1
5,CCOC(=O)N1CCN(C(=O)COC(=O)CSc2cc(C)c(Br)cc2C)CC1,-38.5
6,Fc1ccc(C(c2nnnn2Cc2cccs2)N2CCN(c3ccccc3)CC2)cc1 (centres unmarked),-21.3
7,Cc1ccc(-c2cc(C(=O)N3CCN(c4ccccc4O)CC3)c3ccccc3n2)cc1,-1.9
8,COc1ccc(OC)c(/C=N/N2CCN(c3ccc(Cl)cc3)CC2)c1,8.58
9,COc1ccc(C2=NS(=O)(=O)N(C)C(C(=O)N(C)Cc3ccccc3)=C2)cc1,-69.9
10,CCN(C(=O)C1CCCN(c2ncnc3c2nc2n3CCCCC2)C1)c1cccc(Cl)c1 (centres unmarked),-62.5
11,CC(C)OCCCn1c(=N)c(C(N)=S)cc2c(=O)n3ccccc3nc21,-81.5
12,Cc1[nH]c(C)c2c(=O)[nH]ncc12,16.6
13,CC(=O)c1ccc(N2Cc3ccccc3C2)cc1,-2.58
14,Brc1ccc(-c2csc(N/N=C/c3cccnc3)n2)cc1,19.6
15,Cc1cc([N+](=O)[O-])nn1CC(=O)Nc1ccc(F)cc1,6.31
16,N/C(=N\OC(=O)COc1ccc2ccccc2c1)c1ccccn1,-1.39
17,COc1cc(CN2CCCC(CCC(=O)NCc3ccc(C)o3)C2)cc2c1OCO2 (centres unmarked),-59.9
18,Cc1ccc(S(=O)(=O)N(C)C)cc1-n1c(SCC(=O)Nc2ccc(F)c(F)c2F)nc2ccccc2c1=O,8.58
19,O=C(NCc1ccon1)C1CCC(=O)N(CCc2ccc(Cl)cc2)C1 (centres unmarked),-37.2
20,COc1ccc(F)cc1C(=O)C1CCCN(Cc2c[nH]c3ccccc23)C1 (centres unmarked),-63.8
21,O=C(NCCO)c1cc2cc(Cl)cc(Cl)c2oc1=O,-3.65
22,O=C(O)C(=O)O.c1ccc(-c2ccccc2OCCCCN2CCCCCC2)cc1,-77.5
23,CC(C)c1ccccc1OCC(=O)NCC(c1cccs1)N1CCOCC1 (centres unmarked),-50.2

# From PMC4336329 (PLoS ONE, 2015)
